Publication PMC4336329 (PLoS ONE, 2015)
In all, about 310,000 compounds went through this assay and about 14,000 (4.5%) showed an effect of 50% or more. The effect is printed as a negative number. The sample holds strong results, similar compounds and a random draw of the others, so the mix is not that of the screen.

Biological target: human ether-à-go-go-related gene (hERG) potassium channel (human, UniProt Q12809)
Test: primary screen, population patch clamp on CHO cells stably expressing hERG; higher = less effect of the substance
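Further: peak tail current of the secondary pulse compared with the same well before compound.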

Chain of human ether-à-go-go-related gene (hERG) potassium channel (Q12809 whole entry, looked up): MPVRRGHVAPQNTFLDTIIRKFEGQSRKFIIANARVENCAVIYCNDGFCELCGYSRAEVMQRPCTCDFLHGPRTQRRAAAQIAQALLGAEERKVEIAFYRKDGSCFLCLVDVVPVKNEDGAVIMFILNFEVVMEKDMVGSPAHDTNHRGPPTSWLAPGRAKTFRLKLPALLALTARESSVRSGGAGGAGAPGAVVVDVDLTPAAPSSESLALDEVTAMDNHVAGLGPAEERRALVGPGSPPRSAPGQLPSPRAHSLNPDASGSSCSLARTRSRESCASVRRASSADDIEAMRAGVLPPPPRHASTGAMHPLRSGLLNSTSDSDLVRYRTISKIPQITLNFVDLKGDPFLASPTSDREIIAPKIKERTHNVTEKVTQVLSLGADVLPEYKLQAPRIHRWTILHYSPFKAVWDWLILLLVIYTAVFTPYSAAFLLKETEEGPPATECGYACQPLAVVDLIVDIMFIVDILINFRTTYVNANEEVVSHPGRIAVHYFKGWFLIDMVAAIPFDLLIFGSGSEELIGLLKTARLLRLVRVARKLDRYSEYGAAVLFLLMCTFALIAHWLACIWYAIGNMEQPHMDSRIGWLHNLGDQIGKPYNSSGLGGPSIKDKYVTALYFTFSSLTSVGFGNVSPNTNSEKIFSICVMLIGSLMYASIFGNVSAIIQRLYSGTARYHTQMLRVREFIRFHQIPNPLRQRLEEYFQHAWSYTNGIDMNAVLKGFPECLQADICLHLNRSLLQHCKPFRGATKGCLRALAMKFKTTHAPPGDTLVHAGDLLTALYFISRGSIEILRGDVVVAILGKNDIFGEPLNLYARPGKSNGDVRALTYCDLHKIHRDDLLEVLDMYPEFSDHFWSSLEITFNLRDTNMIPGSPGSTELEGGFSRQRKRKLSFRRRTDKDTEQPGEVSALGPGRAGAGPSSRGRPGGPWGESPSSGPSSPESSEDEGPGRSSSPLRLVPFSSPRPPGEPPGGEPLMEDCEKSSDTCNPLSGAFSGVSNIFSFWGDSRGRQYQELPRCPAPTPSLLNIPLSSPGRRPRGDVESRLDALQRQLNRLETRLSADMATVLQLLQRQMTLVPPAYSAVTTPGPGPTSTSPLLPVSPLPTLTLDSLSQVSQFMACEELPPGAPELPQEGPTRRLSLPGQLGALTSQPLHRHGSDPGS

Going from `CN(C)CCNC(=O)/C(=C/c1ccc(-c2cccc(Cl)c2)o1)NC(=O)c1ccccc1` to `CN(C)CCNC(=O)/C(=C/c1ccc(-c2ccc(Cl)cc2)o1)NC(=O)c1ccccc1`, the “hERG current change (%, negative = inhibition) at 10uM” value falls from -72% to -80.9%.

First: CN(C)CCNC(=O)/C(=C/c1ccc(-c2ccc(Cl)cc2Cl)o1)NC(=O)c1ccccc1
Second: Cc1ccc(/C=C(/NC(=O)c2ccccc2)C(=O)NCCc2c[nH]c3ccccc23)o1
The “hERG current change (%, negative = inhibition) at 10uM” value of the first is lower: -55.1% for the first, -21.3% for the second.

Going from `Cc1ccc(C(=O)N/C(=C\c2ccc(-c3cc(Cl)ccc3Cl)o2)C(=O)NCc2cccnc2)cc1` to `O=C(O)c1ccc(N/N=C/c2ccc(-c3ccc(Cl)cc3Cl)o2)cc1`, the “hERG current change (%, negative = inhibition) at 10uM” value rises from 2.81% to 10.7%.

Compared with `Cc1ccc(/C=C(\NC(=O)c2ccccc2)C(=O)NCCc2ccccn2)o1`, `O=C(O)c1ccc(N/N=C/c2ccc(-c3cccc(Cl)c3)o2)cc1` is higher in “hERG current change (%, negative = inhibition) at 10uM” value: -12.8% for the first, 8.51% for the second.

Going from `Cc1ccc(C)c(N2N=C(C(=O)Nc3ccccc3N3CCCC3)CCC2=O)c1` to `COc1ccccc1N1CCN(C2CCCN(C(=O)c3oc(C)cc3C)C2)CC1` (centres unmarked), the “hERG current change (%, negative = inhibition) at 10uM” value falls from 3.97% to -47.9%.

Compared with `COc1ccccc1/C=N\Nc1ccccc1[N+](=O)[O-]`, `NC(=O)Cn1cnc(-c2ccccc2)c1` is lower in “hERG current change (%, negative = inhibition) at 10uM” value: 21.7% for the first, 9.58% for the second.

Going from `O=C(O)c1ccc(CNC(=O)c2ccc(S(=O)(=O)N3CCCCC3)cc2)cc1` to `COCCNC(=O)C1(C)C=CC2(CCCCC2)N1C(=O)c1ccccc1` (centres unmarked), the “hERG current change (%, negative = inhibition) at 10uM” value rises from -1.88% to 5.19%.

Going from `CCCCc1c(O)nc(SCC(=O)N2CCOCC2)n(-c2ccccc2OC)c1=O` to `COc1ccccc1N1CCN(C2CCCN(C(=O)c3cc(C)oc3C)C2)CC1` (centres unmarked), the “hERG current change (%, negative = inhibition) at 10uM” value falls from 7.27% to -3.28%.

Going from `CC(=O)N(CN1C(=O)C2CC=CCC2C1=O)c1cccc(Cl)c1` (centres unmarked) to `Cc1cc(C)c(C(=O)N2CCCC(Nc3ccc(F)cc3)C2)o1` (centres unmarked), the “hERG current change (%, negative = inhibition) at 10uM” value rises from -5.31% to 9.39%.

Compared with `Cc1cc(C(=O)N2CCCC(N3CCN(c4cccc(C(F)(F)F)c4)CC3)C2)c(C)o1` (centres unmarked), `Cc1cc(C)c(C(=O)N2CCCC(N3CCN(c4cccc(C(F)(F)F)c4)CC3)C2)o1` (centres unmarked) is lower in “hERG current change (%, negative = inhibition) at 10uM” value: -23.2% for the first, -52.1% for the second.

Compared with `Cc1nnsc1C(=O)N1CCCC(N2CCN(c3ccc(F)cc3)CC2)C1` (centres unmarked), `Cc1nonc1C(=O)N1CCCC(N2CCN(c3ccc(F)cc3)CC2)C1` (centres unmarked) is lower in “hERG current change (%, negative = inhibition) at 10uM” value: -12.3% for the first, -51.8% for the second.

Compared with `Cc1ncoc1C(=O)N1CCCC(N2CCN(c3cccc(C(F)(F)F)c3)CC2)C1` (centres unmarked), `Cc1cc(C)c(C(=O)N2CCCC(N3CCN(c4ccc(F)cc4)CC3)C2)o1` (centres unmarked) is lower in “hERG current change (%, negative = inhibition) at 10uM” value: -35.7% for the first, -73.6% for the second.

Compared with `Cc1cc(C(=O)N2CCCC(N3CCN(c4ccc(F)cc4)CC3)C2)c(C)o1` (centres unmarked), `Cc1ccc2nccc(C(=O)N3CCCC(N4CCN(c5ccc(F)cc5)CC4)C3)c2c1` (centres unmarked) is higher in “hERG current change (%, negative = inhibition) at 10uM” value: -59.1% for the first, -48.5% for the second.
